# Experimental data: PubChem BioAssay
# Unmarked numbers belong to inactive results.
# Test: A549 lung cancer cell viability effects, profiling panel, resazurin fluorescence, 24 h, PK04 Diversity Set (AID 1171); further: test concentration not given here
# Conditions: higher = more signal, called active from +8 up or from −8 down
row,Structure (SMILES),z-score
1,[N-]=[N+]=NCc1ccccc1[C@H]1OC(c2ccc(OCCCO)cc2)=N[C@@]1(Cc1ccccc1N=[N+]=[N-])C(=O)N1CCOCC1,-0.772
2,CO[C@H]1O[C@H](CO)[C@@H](OC(=O)Nc2cccc(F)c2)[C@H](OC(=O)Nc2ccc3c(c2)OCO3)[C@@H]1OC(=O)Nc1ccc2c(c1)OCO2,-1.47
3,[N-]=[N+]=Nc1ccccc1C[C@@]1(C(=O)NCc2ccccc2)N=C(c2ccc(OCCCO)cc2)O[C@@H]1c1ccccc1,0.808
4,C=C[C@H](C)[C@@H](OC(=O)Nc1ccc(SC)cc1)c1ccc(OCCO)cc1,-0.505
5,COc1ccc(C#Cc2ccc3c(c2)[C@]2(C(=O)N3)[C@H](c3ccccc3OCCO)N3[C@H](c4ccccc4)[C@H](c4ccccc4)OC(=O)[C@H]3[C@@H]2C(=O)NC[C@H](O)c2ccccc2)cc1,-1.01
